# Results taken from PubChem BioAssay AID2507 (National Center for Advancing Translational Sciences (NCATS), 2010).
# Results filed as inconclusive are left out. The source made the active and inactive calls. Calls follow the shape of the dose curve; as a rule, active = well fitted inhibition curve with a large enough effect; inconclusive = small, poorly fitted or top-dose-only effect, or effect the other way; inactive = flat fitted curve, though single readings scatter.
# Assay: Secondary Assay for General miRNAs Modulators and/or Inhibitors/Activators of miR-21: miR-30 Firefly Luciferase Assay
# Conditions: HeLa miR-30 FLuc reporter, luminescence, 48 h; series mostly up to 38.3 µM
# From the text: MLSCN Grant: 1 R21 NS059478-01 Assay Provider: Qihong Huang, The Wistar Institute NCGC Assay Overview: MicroRNAs (miRNAs) are endogenously encoded small (~20-25 nucleotides), nonprotein-coding RNAs that are involved in post-transcriptional repression of target messenger RNAs (mRNAs) (Le and Hannon, 2004). Estimated to be involved in the regulation of 30% of all protein-coding mRNAs (Filipowicz et al., 2008), miRNAs play a significant role in many biological processes including cellular differentiation and tissue development (Ghildiyal and Zamore, 2009). […] Compounds active in the miR-21 FLuc assay were clustered using Leadscope and active chemical series were prioritized based on chemical properties, potential for medicinal chemistry optimization, and SAR. Within each chemical series, representative compounds were re-acquired to test for activity in a secondary assay based on the quality of their CRC, efficacy, and potency. The secondary assay to determine if compounds active in the miR-21 FLuc assay were potentially specific for miR-21 and were not general modulators of the miRNA pathway was another cell-based FLuc reporter gene assay, this time targeting miR-30. Compounds found active in both the miR-21 FLuc and miR-30 FLuc assays are not considered miR-21 specific compounds, and may be general miRNA modulators.
# NCGC Assay Protocol Summary: Reagents: HeLa cells stably expressing firefly luciferase (FLuc) under the control of a CMV promoter (upstream) and a miR-30 binding sequence directly downstream of the gene. These cells also stably express miR-30. Control compounds used were compound C3 (provided by collaborator), N6-phenyladenosine (MP Biomedicals, 0215379625), and DMSO. Assay Summary: 6uL of HeLa miR-30-FLuc cells in assay buffer (DMEM, Invitrogen #21063-029; 10% FBS, HyClone #SH30071.03) were dispensed at 1000cells/well (1.7 x 10^5 cells/mL) into Greiner solid-white TC-treated 1536-well plates using a Multidrop Combi (Thermo Fisher Scientific). Plates were incubated for one hour at 37 degree Celsius, 95% humidity, 5% CO2. These assay plates were then treated with 23nL of compound or DMSO using a Kalypsys pin tool, which allows for delivery of a 24-point titration of each compound to the assay plate, with a final compound concentration ranging from approximately 40uM to 5pM. Assay plates were then incubated for 48 hours. After incubation, plates were allowed to come to RT for one hour prior to delivery of 3uL of 3X luciferase detection reagent. After a 15 minute incubation to allow for cell lysis, luciferase activity was measured using a ViewLux CCD imager (PerkinElmer), with an average exposure time of 2-12 seconds. Keywords: NIH Roadmap, MLPCN, MLSMR, qHTS, miR-21, miR-30, microRNA, firefly luciferase, FLuc.
row,Compound,Potency
1,COc1ccc(-c2csc(NC(=O)COC(=O)c3ccc(Br)o3)n2)cc1,2.25 µM (active)
2,COc1ccccc1NC(=O)CSc1nnc(-c2ccccn2)o1,5.04 µM (active)
3,Cc1ccc2c(C)c(C(=O)N(C)C(C)c3ccncn3)oc2c1C (stereo not given),22.5 µM (active)
4,COc1ccc(NC(=O)c2ncn(-c3ccccc3)n2)cc1Cl,14.2 µM (active)
5,Clc1ccc(-n2ncc3c(NCc4ccccn4)ncnc32)cc1,12.6 µM (active)
6,Cc1cc(C)c2c(N)c(C(=O)Nc3ccccc3F)sc2n1,1.79 µM (active)
7,Cc1cc(C)cc(NC(=O)CSc2nnc(CNC(=O)c3ccco3)o2)c1,inactive
8,CCC(=O)n1nc(-c2cccnc2)nc1NCc1ccc(F)cc1,inactive
9,O=C(Nc1nnc(S(=O)(=O)N2CCCC2)s1)c1ccc(F)cc1,inactive
10,CC(C)(C)c1ccc(NC(=O)CSc2nnc(-c3n[nH]c4ccccc34)o2)cc1,11.3 µM (active)
11,Cc1cccc(OCc2nnc(SCC(=O)Nc3ccc(N4CCOCC4)cc3)o2)c1,inactive
12,CSc1nsc(SCC(=O)Nc2ccc(F)cc2F)n1,12.6 µM (active)
13,COc1nc(Nc2cccc(C(F)(F)F)c2)nc(OC)n1,22.5 µM (active)
14,c1ccc(CSc2nnc3ccc(-c4cccs4)nn23)nc1,11.3 µM (active)
15,O=C(COc1ccccc1F)Nc1ccc(-c2nc3ccccc3s2)cc1,3.18 µM (active)
16,COc1ccc(NC(=O)CSc2nnc(-c3cccs3)o2)cc1,3.56 µM (active)
17,Cc1cc(C)n2c(SCc3ccccc3Cl)nnc2n1,14.2 µM (active)
18,COc1ccc(-c2nc(SCc3ccccc3)n(S(C)(=O)=O)n2)cc1,11.3 µM (active)
19,O=C(CSc1nnc(-c2ccc(C(F)(F)F)cn2)o1)Nc1cccc(Cl)c1,2.83 µM (active)
20,Nc1c(C(=O)Nc2ccccc2Br)sc2nc(-c3cccs3)ccc12,inactive

row,Compound,Potency
1,Cc1ccc(-n2nnc(-c3nc(-c4cccs4)no3)c2N)cc1C,2.52 µM (active)
2,COc1ccc(CNc2nc(-c3ccco3)nn2C(=O)CC(C)C)cc1,11.3 µM (active)
3,CC(C)C(=O)Nc1nc2c(s1)CC(C(C)(C)C)CC2 (stereo not given),0.895 µM (active)
4,COc1ccc(NC(=O)CSc2nc(SC)ns2)c(OC)c1,5.04 µM (active)
5,COc1ccc(NCc2cccn2-c2nnc(N3CCC(C)CC3)s2)c(OC)c1,1.79 µM (active)
6,CCc1nonc1NC(=O)c1oc2cc(C)c(C)cc2c1C,3.18 µM (active)
7,Cc1ccc(SCC(=O)Nc2ccc3oc(-c4ccc(F)cc4)nc3c2)cc1,11.3 µM (active)
8,COc1ccc(OCC(=O)Nc2ccc(-c3nc4cc(C)c(C)cc4o3)cc2)cc1,0.798 µM (active)
9,Cc1cccc(-c2nsc(SCC(=O)Nc3ccc4c(c3)OCO4)n2)c1,22.5 µM (active)
10,Cc1ccc(CNc2nc3nc(C)c(Cl)c(C)n3n2)cc1,6.34 µM (active)
11,CCc1cccc(-n2nnc(-c3nsc(NC(=O)c4cccs4)n3)c2C)c1,7.11 µM (active)
12,COc1cc(-c2nc3cnccn3c2Nc2ccc(C(C)C)cc2)ccc1O,2.25 µM (active)
13,Cc1c(-c2nc(-c3ccc(C(F)(F)F)cc3)no2)n(C)oc1=O,0.503 µM (active)
14,Cc1c(-c2nsc(NC(=O)c3cccs3)n2)nnn1-c1ccc(F)cc1,0.895 µM (active)
15,CCc1ccc2oc(C(=O)Nc3nonc3CC)c(C)c2c1,3.56 µM (active)
16,CC(C)COc1ccc(C(=O)Nc2cc(-c3ccccc3)no2)cc1,2.25 µM (active)
17,CC(=O)c1cnc2nc(SCc3ccccc3)nn2c1C,12.6 µM (active)
18,Cc1ccc(-c2nc(NCc3ccco3)n(S(C)(=O)=O)n2)cc1,11.3 µM (active)
19,COc1ccc(CNc2n[nH]c(-c3ccco3)n2)cc1OC,inactive
20,Cc1ccccc1OCCn1cnc2c(N)ncnc21,inactive
